The structures appear in SMILES notation. This is part of a sample that, as a whole, favours compounds with a hit. Of some 83,000 tested, about 20% had one in any assay.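 How to read the values: 0–100, growth inhibition (40 = 60% inhibited); 0, no net growth; -100 to 0, cell death (-40 = 40% of starting cells died; -100 = all dead).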 A number with no mark means an inactive call. Calls of active or inactive are those of the source. How the source made its calls: active means growth percent below 10; inactive means the rest.

Test systems include NCI-H23 lung; NCI-H226 lung; NCI-H322M lung; HOP-62 NSCLC; NCI-H460 lung; HOP-92 NSCLC; NCI-H522 lung; A549/ATCC NSCLC; 786-0 renal; COLO 205 colon; DU-145 prostate; K-562 leukemia; MALME-3M melanoma; MDA-MB-231 breast; RXF 393 renal; SF-268 CNS; SF-295 CNS; SF-539 CNS; UACC-257 melanoma; M14 melanoma.
What all share (test): NCI-60 one-dose screen, 48 h (100 = growth as untreated, 0 = no growth, -100 = all killed)
What all share (conditions): 10 µM unless noted

`C[C@H]1[C@H](C)CC[C@]2(CO)CC[C@]3(C)C(=CC[C@@H]4[C@@]5(C)Cc6c([nH]c7ccccc67)C(C)(C)[C@@H]5CC[C@]43C)[C@H]12`: the growth with NCI-H23 lung is 74.6%; with NCI-H226 lung it was 76.9%; in the experiment on NCI-H322M lung, 72.3%; with HOP-62 NSCLC, 89%; with NCI-H460 lung, 66.8%; in the experiment with HOP-92 NSCLC it was 101%. In addition, the growth is -12.7% (active) in the experiment on NCI-H522 lung; 81% in the experiment with A549/ATCC NSCLC; 76.1% in the experiment with 786-0 renal; 95.1% in the experiment with COLO 205 colon; 71.1% in the experiment with DU-145 prostate; 52.4% in the experiment with K-562 leukemia. Besides, the growth in the experiment on MALME-3M melanoma was 46.9%; in the experiment on MDA-MB-231 breast, 88.8%; with RXF 393 renal, 84.1%; in the experiment with SF-268 CNS, 74.5%; in the experiment on SF-295 CNS it was 81.2%; in the experiment with SF-539 CNS it was 96%. The growth with UACC-257 melanoma was 108%; in the experiment on M14 melanoma it was 92.8%.
`COc1ccc(/C=C/C(=O)c2ccc(OC)c(OC)c2)cc1O`: the growth was 73.1% in the experiment with NCI-H23 lung; 86.3% in the experiment with NCI-H226 lung; 78.6% in the experiment on NCI-H322M lung; 39.7% in the experiment with HOP-62 NSCLC; 44.2% in the experiment on NCI-H460 lung; 29.1% with HOP-92 NSCLC. The growth with NCI-H522 lung was 51.9%; in the experiment with A549/ATCC NSCLC, 26.4%; in the experiment on 786-0 renal, 98.2%; in the experiment with COLO 205 colon, 104%; in the experiment on DU-145 prostate, 21%; in the experiment with K-562 leukemia it was 14.7%. Moreover, the growth was 90.9% in the experiment on MALME-3M melanoma; 73% with MDA-MB-231 breast; 72.1% in the experiment on RXF 393 renal; 80.7% in the experiment on SF-268 CNS; 104% in the experiment with SF-295 CNS; 79.8% in the experiment on SF-539 CNS. Also, the values for the growth with UACC-257 melanoma and in the experiment on M14 melanoma were 96.6% and 97.7%, respectively.
Turning to `CCNC(=S)NNC(=O)c1cc2ccc1CCc1ccc(cc1)CC2`, the growth is 97.7% with NCI-H23 lung; 106% in the experiment on NCI-H226 lung; 95.1% in the experiment on NCI-H322M lung; 101% in the experiment on HOP-62 NSCLC; 103% with NCI-H460 lung; 97.2% in the experiment with HOP-92 NSCLC. Further, the growth in the experiment on NCI-H522 lung is 92.7%; in the experiment on A549/ATCC NSCLC it was 101%; with 786-0 renal, 106%; in the experiment on COLO 205 colon, 107%; in the experiment on DU-145 prostate it was 103%; with K-562 leukemia it was 100%. Moreover, the growth with MALME-3M melanoma was 101%; with MDA-MB-231 breast, 100%; with RXF 393 renal, 109%; in the experiment with SF-268 CNS, 95.4%; in the experiment on SF-295 CNS, 93.2%; in the experiment on SF-539 CNS it was 101%. For the same compound, the results for the growth in the experiment on UACC-257 melanoma and in the experiment with M14 melanoma were 109% and 95%, respectively.
`CCCN=C(N)c1ccc(NC(=O)c2ccc(C(=O)Nc3ccc(C(N)=NCCC)cc3)cc2)cc1`: the growth in the experiment on NCI-H23 lung was 93.1%; in the experiment on NCI-H226 lung it was 73.4%; in the experiment with NCI-H322M lung, 96.2%; with HOP-62 NSCLC, 86.2%; with NCI-H460 lung, 99.1%; with HOP-92 NSCLC, 88.6%. Besides, the growth in the experiment with NCI-H522 lung was 95%; in the experiment on A549/ATCC NSCLC it was 97.4%; with 786-0 renal, 98.7%; with COLO 205 colon, 70.5%; in the experiment on DU-145 prostate, 107%; in the experiment on K-562 leukemia it was 91%. Also, the growth was 88.1% with MALME-3M melanoma; 96.6% in the experiment with MDA-MB-231 breast; 96.5% in the experiment on RXF 393 renal; 95.8% in the experiment on SF-268 CNS; 90.3% in the experiment on SF-295 CNS; 92.8% with SF-539 CNS. The results for the growth in the experiment on UACC-257 melanoma and with M14 melanoma were 101% and 98.4%, respectively.
With `NC(=O)CN1CCN(c2ccccc2Cl)CC1`, the growth with NCI-H23 lung is 99.7%; with NCI-H226 lung, 102%; with NCI-H322M lung it was 94.3%; with HOP-62 NSCLC, 104%; in the experiment on NCI-H460 lung it was 111%; in the experiment on HOP-92 NSCLC, 103%. For the same compound, the growth with NCI-H522 lung was 92.3%; in the experiment with A549/ATCC NSCLC, 111%; in the experiment on 786-0 renal, 91.6%; in the experiment with COLO 205 colon it was 110%; in the experiment on DU-145 prostate, 108%; with K-562 leukemia, 97.2%. Also, the growth is 104% in the experiment with MALME-3M melanoma; 102% in the experiment on MDA-MB-231 breast; 112% in the experiment on RXF 393 renal; 106% with SF-268 CNS; 97.9% with SF-295 CNS; 107% in the experiment with SF-539 CNS. The figures for the growth with UACC-257 melanoma and with M14 melanoma were 107% and 102%, respectively.
For the compound `CC(=O)N1c2ccccc2NC2=C(C(=O)N(C)C2(C)C)C1C` (stereo not given), the growth in the experiment with NCI-H23 lung is 50.2%; in the experiment on NCI-H226 lung, 91.1%; with NCI-H322M lung, 73.4%; in the experiment with HOP-62 NSCLC, 61.6%; in the experiment on NCI-H460 lung it was 21.9%; with HOP-92 NSCLC it was 37.5%. Moreover, the growth in the experiment with NCI-H522 lung was 18.6%; in the experiment with A549/ATCC NSCLC, 80.3%; in the experiment with 786-0 renal it was 80.1%; with COLO 205 colon it was 14.2%; in the experiment with DU-145 prostate, 79%; with K-562 leukemia, 16.6%. Besides, the growth is 44.3% in the experiment on MALME-3M melanoma; 63.3% in the experiment on MDA-MB-231 breast; 27.8% in the experiment with RXF 393 renal; 43% in the experiment with SF-268 CNS; 46% in the experiment with SF-295 CNS; 20.1% in the experiment on SF-539 CNS. Besides, the growth in the experiment on UACC-257 melanoma is 36.4%; in the experiment on M14 melanoma, 21.5%.
For `COc1cc(C(=O)/C=C/c2c(C)n([O-])c3ccc(Cl)cc3[n+]2=O)cc(OC)c1OC`, the growth is 72% in the experiment on NCI-H23 lung; 93.2% in the experiment on NCI-H226 lung; 102% in the experiment with NCI-H322M lung; 82% in the experiment on HOP-62 NSCLC; 83% in the experiment with NCI-H460 lung; -31.2% (active) in the experiment with HOP-92 NSCLC. For the same compound, the growth in the experiment on NCI-H522 lung is -77.3% (active); in the experiment with A549/ATCC NSCLC, 81.5%; in the experiment with 786-0 renal it was 61.7%; with COLO 205 colon, 36.4%; with DU-145 prostate it was 36.3%; in the experiment on K-562 leukemia it was 1.97% (active). The growth in the experiment on MALME-3M melanoma is 95.4%; in the experiment with MDA-MB-231 breast, 81%; with RXF 393 renal it was 43.2%; with SF-268 CNS it was 65.5%; with SF-295 CNS, 95%; in the experiment with SF-539 CNS, 73.7%. Besides, the growth in the experiment on UACC-257 melanoma was 81.2%; in the experiment with M14 melanoma, 80.9%.

The values above are taken from PubChem BioAssay (NCI).
